# Calls of active or inactive are those of the source. Cut-off read from the data, not from the text of the source, unless noted: active = inhibition above about 80%; inactive = the rest.
# Columns and labels:
# [1] = growth inhibition, single agent or in combination, cell-based, chromothripsis tumors, cisplatin or BGB combos (AID 1671449); settings: LFS_MB_P medulloblastoma cells;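 note: cells exposed for 96 hours; 0% = vehicle DMSO and 100% = killing by high DMSO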
# [2] = growth inhibition, single agent and combos, cell-based, chromothripsis tumors, cisplatin or BGB combos (AID 1671450); settings: HDN33 neuroblastoma cells, stronger effect = higher value;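 note: cells exposed to compound for four days; 0% = vehicle DMSO and 100% = cell killing by high DMSO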
# [3] = growth inhibition, single agents and combos, ICB984, cell-based, cisplatin or BGB combos, synergistic combos for chromothripsis tumors (AID 1671451; call rule not given here;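 note: cells exposed for 96 hours before readout; 0% = vehicle DMSO and 100% = killing by high DMSO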); settings: ICB984 medulloblastoma cells, drug combinations, stronger effect = higher value
# [4] = growth inhibition, single agents and combos, LFS_MB_1R, cell-based, cisplatin or BGB combos, synergistic combos for chromothripsis tumors (AID 1671452); settings: LFS_MB_1R medulloblastoma cells, stronger effect = higher value;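 note: cells exposed for 96 hours before readout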
# [5] = growth inhibition, single agents and combos, HTB85, cell-based, BGB or cisplatin IC20 combos, synergistic combos for chromothripsis tumors (AID 1671453); settings: HTB85 osteosarcoma cells, drug combinations, stronger effect = higher value;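 note: cells exposed for 96 hours before readout; 0% = vehicle DMSO and 100% = high DMSO killing control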
# [6] = growth inhibition, single agents and combos, CRL2098, cell-based, BGB or cisplatin IC20 combos, synergistic combos for chromothripsis tumors (AID 1671454); settings: CRL2098 osteosarcoma cells, drug combinations, stronger effect = higher value;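 note: cells exposed for 96 h before readout; 0% = vehicle DMSO and 100% = killing by high DMSO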
# [7] = growth inhibition, single agents and combos, HD-MB03, cell-based, BGB or cisplatin IC20 combos, synergistic combos for chromothripsis tumors (AID 1671455; in the data active = inhibition above about 83%;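 note: 0% = vehicle DMSO and 100% = high DMSO as cytotoxic control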); settings: HD-MB03 medulloblastoma cells, stronger effect = higher value
# [8] = growth inhibition, single agents and combos, UWB1.289, cell-based, BGB or cisplatin combos, synergistic combos for chromothripsis tumors (AID 1671456); settings: UWB1.289 ovarian carcinoma cells, stronger effect = higher value;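 note: cells exposed to compound for four days; 0% = vehicle DMSO and 100% = killing by high DMSO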
# [9] = growth inhibition, single agents and combos, LFS_MB_2R, cell-based, cisplatin combos, synergistic combos for chromothripsis tumors (AID 1671457); settings: LFS_MB_2R medulloblastoma cells, stronger effect = higher value;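 note: cells exposed to compound for four days before readout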
# [10] = growth inhibition, MDA-MB-436, cell-based, BGB or cisplatin combos, synergistic combos for chromothripsis tumors (AID 1671458; call rule not given here;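 note: cells exposed for 96 hours; 0% = vehicle DMSO and 100% = killing by high DMSO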); settings: MDA-MB-436 breast carcinoma growth inhibition, drug combinations, stronger effect = higher value
# [11] = UWB1.289_BRCA1 ovarian cancer growth, cell-based, BGB or cisplatin combinations (AID 1671459); settings: UWB1.289 BRCA1 ovarian carcinoma, drug combinations, stronger effect = higher value
# [12] = drug combination toxicity in non-malignant astrocytes – cell-based, BGB or cisplatin IC20 combos, cytotoxicity control for chromothriptic childhood tumor combination screen (AID 1671460); settings: Human astrocytes, viability inhibition, drug combinations, at 0.5 µM, stronger effect = higher value;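 note: cells exposed to compounds for 96 hours before viability readout; 0% = vehicle and 100% = killing control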
# [13] = BT084 cell growth, single and combined drugs, ICGC_MB145, cisplatin and BGB IC40 combos (AID 1671461); settings: BT084 medulloblastoma cells, drug combinations, stronger effect = higher value;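 note: cells exposed to drugs for 96 hours; 0% = vehicle DMSO and 100% = high DMSO full killing control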
# [14] = RCMB18 cell growth, single agent and combined, cisplatin and BGB IC40 combos (AID 1671462); settings: RCMB18 medulloblastoma cells, stronger effect = higher value;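 note: cells exposed to compound for four days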
# [15] = CRL1545 cell growth, single agent and combined, cisplatin and BGB IC20 combos (AID 1671464); settings: CRL1545 osteosarcoma cells, stronger effect = higher value;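 note: cells exposed to compound for 96 hours before readout; 0% = vehicle DMSO and 100% = high DMSO killing control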
# [16] = at 0.5 µM, stronger effect = higher value
# [17] = measured here: combination with BGB IC20, at 0.005 µM
# [18] = measured here: combination with BGB IC40, at 0.005 µM
# [19] = measured here: combination with BGB IC40, at 0.05 µM
# [20] = measured here: combination with cisplatin, at 0.5 µM, stronger effect = higher value
# [21] = measured here: combination with cisplatin, at 5 µM, stronger effect = higher value
# [22] = measured here: with BGB IC20 combination, at 0.5 µM
# [23] = measured here: with cisplatin IC20 combination, at 0.5 µM
# [24] = measured here: 5 uM single agent, at 5 µM
# [25] = measured here: combination with cisplatin, at 0.5 µM
# [26] = measured here: combination with cisplatin, at 5 µM
# [27] = measured here: with BGB IC20, at 0.5 µM
# [28] = measured here: with BGB IC20, at 5 µM
# [29] = measured here: with cisplatin IC20, at 0.5 µM
# [30] = measured here: with cisplatin IC20, at 5 µM
# [31] = measured here: combination with BGB at IC20, at 0.5 µM
# [32] = measured here: combination with cisplatin at IC20, at 0.5 µM
# [33] = measured here: combo with BGB at IC20, at 0.5 µM
# [34] = measured here: combo with cisplatin at IC20, at 0.5 µM
# [35] = measured here: inhibition with BGB combination, at 0.05 µM
# [36] = measured here: inhibition with cisplatin combination, at 0.05 µM
# [37] = measured here: BGB combination, at 0.5 µM
# [38] = measured here: BGB combination, at 5 µM
# [39] = measured here: cisplatin combination, at 0.5 µM
# [40] = measured here: cisplatin combination, at 5 µM
# [41] = BGB combination, concentration series, at 5 µM
# [42] = cisplatin combination, concentration series, at 5 µM
# [43] = measured here: combo with BGB IC20
# [44] = measured here: combo with cisplatin IC20
# [45] = cisplatin combination, at 0.5 µM
# [46] = measured here: BGB IC40 combination 0.05 uM, at 0.05 µM
# [47] = measured here: BGB IC40 combination, at 0.05 µM
smiles,measurement,setting,value
Cn1cnc2[nH]c(=O)[nH]c(=O)c21,inhibition,[1]; [16],-31.2% (inactive)
same,inhibition,[1]; [17],-23.8%
same,inhibition,[1]; [18],-24.9%
same,inhibition,[1]; [19],-15.5%
same,inhibition,[1]; [20],-52.2%
same,inhibition,[1]; [21],-16.9%
same,inhibition,"[2]; BGB combo, at 5 µM",-14.9%
same,inhibition,[2]; at 0.5 µM,-29.3% (inactive)
same,inhibition,"[2]; cisplatin combo, at 5 µM",-9.77%
same,inhibition,[2]; [22],-37.1%
same,inhibition,[2]; [23],-7.77%
same,inhibition,"[2]; single agent, at 5 µM",-7.59%
same,inhibition,"[3]; BGB IC20 combo, at 0.005 µM",-15.3%
same,inhibition,"[3]; BGB IC40 combo, at 0.005 µM",-28.7%
same,inhibition,"[3]; BGB IC40 combo, at 0.05 µM",-16.7%
same,inhibition,[3]; at 0.5 µM,-24.9% (inactive)
same,inhibition,"[3]; cisplatin combo, at 0.05 µM",-16.7%
same,inhibition,"[3]; cisplatin combo, at 0.5 µM",-33.2%
same,inhibition,"[3]; cisplatin combo, at 5 µM",-13.6%
same,inhibition,[3]; [24],2.87%
same,inhibition,[4]; at 0.5 µM,-24.6% (inactive)
same,inhibition,[4]; [19],-0.159%
same,inhibition,[4]; [25],11.9%
same,inhibition,[4]; [26],-7.74%
same,inhibition,[5]; at 0.5 µM,-29.8% (inactive)
same,inhibition,[5]; [27],-76.7%
same,inhibition,[5]; [28],-27.8%
same,inhibition,[5]; [29],0.051%
same,inhibition,[5]; [30],18.6%
same,inhibition,"[5]; single agent, at 5 µM",-24.4%
same,inhibition,[6]; at 0.5 µM,-69.2% (inactive)
same,inhibition,[6]; [31],-77.5%
same,inhibition,[6]; [32],-102%
same,inhibition,[7]; at 0.5 µM,-10.2% (inactive)
same,inhibition,[7]; [33],-8.65%
same,inhibition,[7]; [34],-11.2%
same,inhibition,[8]; at 0.5 µM,-8.42% (inactive)
same,inhibition,[8]; [35],-20.6%
same,inhibition,[8]; [36],-21.4%
same,inhibition,[9]; at 0.5 µM,-6.27% (inactive)
same,inhibition,[9]; [25],-10.9%
same,inhibition,[9]; [26],-15.8%
same,inhibition,[10]; at 0.5 µM,-15.1% (inactive)
same,inhibition,[10]; [37],-7.33%
same,inhibition,[10]; [38],-1.97%
same,inhibition,[10]; [39],-35.1%
same,inhibition,[10]; [40],-7.26%
same,inhibition,[11]; [41],-2.15%
same,inhibition,[11]; at 0.5 µM,-8.08% (inactive)
same,inhibition,[11]; [42],4.95%
same,inhibition,[12],14% (inactive)
same,inhibition,[12]; [43],17.9%
same,inhibition,[12]; [44],4.38%
same,inhibition,[13]; at 0.5 µM,-17.3% (inactive)
same,inhibition,[13]; [45],-7.22%
same,inhibition,"[13]; cisplatin combination, at 5 µM",-68.1%
same,inhibition,[13]; [46],-20.6%
same,inhibition,"[13]; single agent, at 5 µM",-30.4%
same,inhibition,[14]; at 0.5 µM,-15.8% (inactive)
same,inhibition,"[14]; cisplatin combo, at 5 µM",-20.1%
same,inhibition,[14]; [47],-17.4%
same,inhibition,[14]; [25],-33.2%
same,inhibition,"[14]; single agent, at 5 µM",-24.4%
same,inhibition,[15]; at 0.5 µM,-15.4% (inactive)
same,inhibition,[15]; [22],4.76%
same,inhibition,[15]; [23],-25.6%
same,inhibition,"[15]; single agent, at 0.05 µM",-33.9%
same,inhibition,"[15]; single agent, at 5 µM",-5.96%
C=C(C)C1CCC2(C(=O)O)CCC3(C)C(CCC4C5(C)CCC(O)C(C)(C)C5CCC43C)C12 (stereo unspecified),inhibition,[1]; [16],-26.5% (inactive)
same,inhibition,[1]; [17],-25.5%
same,inhibition,[1]; [18],15.5%
same,inhibition,[1]; [19],-1.2%
same,inhibition,[1]; [20],-45.1%
same,inhibition,[1]; [21],-28.2%
same,inhibition,"[2]; BGB combo, at 5 µM",-9.64%
same,inhibition,[2]; at 0.5 µM,-2.09% (inactive)
same,inhibition,"[2]; cisplatin combo, at 5 µM",-9.94%
same,inhibition,[2]; [22],-1.87%
same,inhibition,[2]; [23],-3.24%
same,inhibition,"[2]; single agent, at 5 µM",-1.41%
same,inhibition,"[3]; BGB IC20 combo, at 0.005 µM",-15.2%
same,inhibition,"[3]; BGB IC40 combo, at 0.005 µM",-18.6%
same,inhibition,"[3]; BGB IC40 combo, at 0.05 µM",9.33%
same,inhibition,[3]; at 0.5 µM,-29.1% (inactive)
same,inhibition,"[3]; cisplatin combo, at 0.05 µM",9.33%
same,inhibition,"[3]; cisplatin combo, at 0.5 µM",-38%
same,inhibition,"[3]; cisplatin combo, at 5 µM",-7.17%
same,inhibition,[3]; [24],-4.58%
same,inhibition,[4]; at 0.5 µM,-20% (inactive)
same,inhibition,[4]; [19],-20.5%
same,inhibition,[4]; [25],-33%
same,inhibition,[4]; [26],-12.9%
same,inhibition,[5]; at 0.5 µM,-2.9% (inactive)
same,inhibition,[5]; [27],-17.7%
same,inhibition,[5]; [28],-3.73%
same,inhibition,[5]; [29],-4.54%
same,inhibition,[5]; [30],5.41%
same,inhibition,"[5]; single agent, at 5 µM",-0.003%
same,inhibition,[6]; at 0.5 µM,-11.7% (inactive)
same,inhibition,[6]; [31],-25.6%
same,inhibition,[6]; [32],19.7%
same,inhibition,[7]; at 0.5 µM,-2.78% (inactive)
same,inhibition,[7]; [33],-2.46%
same,inhibition,[7]; [34],-4.95%
same,inhibition,[8]; at 0.5 µM,0.66% (inactive)
same,inhibition,[8]; [35],-7.77%
same,inhibition,[8]; [36],-4.44%
same,inhibition,[9]; at 0.5 µM,0.87% (inactive)
same,inhibition,[9]; [25],-5.32%
same,inhibition,[9]; [26],12.1%
same,inhibition,[10]; at 0.5 µM,-18.9% (inactive)
same,inhibition,[10]; [37],-9.2%
same,inhibition,[10]; [38],-5.74%
same,inhibition,[10]; [39],-43.5%
same,inhibition,[10]; [40],3.21%
same,inhibition,[11]; [41],-4.55%
same,inhibition,[11]; at 0.5 µM,-1.24% (inactive)
same,inhibition,[11]; [42],-5.38%
same,inhibition,[12],6.79% (inactive)
same,inhibition,[12]; [43],-11.2%
same,inhibition,[12]; [44],21%
same,inhibition,[13]; at 0.5 µM,-12.4% (inactive)
same,inhibition,[13]; [45],-2.33%
same,inhibition,"[13]; cisplatin combination, at 5 µM",-35.9%
same,inhibition,[13]; [46],10.4%
same,inhibition,"[13]; single agent, at 5 µM",-5.82%
same,inhibition,[14]; at 0.5 µM,-0.59% (inactive)
same,inhibition,"[14]; cisplatin combo, at 5 µM",-5.83%
same,inhibition,[14]; [47],12.3%
same,inhibition,[14]; [25],-32.4%
same,inhibition,"[14]; single agent, at 5 µM",7.3%
same,inhibition,[15]; at 0.5 µM,-2.94% (inactive)
same,inhibition,[15]; [22],-13.1%
same,inhibition,[15]; [23],2.15%
same,inhibition,"[15]; single agent, at 0.05 µM",-25.4%
same,inhibition,"[15]; single agent, at 5 µM",16.8%

# Reference: PubChem BioAssay
